This is an account of results in PubChem BioAssay (NCATS).

Test [1] concerns the target Glucocorticoid receptor (Homo sapiens) (UniProt P04150). The experiment in a line: qHTS assay for small molecule agonists of glucocorticoid receptor signaling (AID 588532; active means well fitted curve in the direction sought with a large enough effect in the signal ratio, with a control signal flat; the % refers to the signal ratio;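 further: 100% = dexamethasone at 0.1 µM and 0% = DMSO only wells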). The following applies: HeLa MMTV-bla, beta-lactamase ratio, agonist, 18 h; activation: stronger effect = higher value, percent of dexamethasone control, DMSO zero. An outline of the steps:
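Quantitative HTS using CellSensor MMTV-bla HeLa cells in charcoal/dextran-treated serum; compounds tested up to 92 uM. After 18 h at 37 C, CCF4 dye reported reporter induction.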
On the technique in general: In qHTS, concentration-response curves come from the screen itself.

Test [2] has as its target Peroxisome proliferator-activated receptor delta (Homo sapiens) (UniProt Q03181). Briefly: qHTS assay for small molecule agonists of peroxisome proliferator-activated receptor delta signaling (AID 588534).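 Further: 0% = DMSO basal wells and 100% = positive control agonist at 10 µM.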 An outline of the steps: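 Agonist-mode beta-lactamase reporter readout (CCF4 dye, 2 h at RT) after 18 h at 37 °C exposure to a titration; Hill-equation fitting gave EC50 and maximal response.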

Test [3] in a line: qHTS assay for small molecule antagonists of peroxisome proliferator-activated receptor delta signaling (AID 588535; active means well fitted inhibition curve with a large enough effect in the signal ratio, with a control signal flat, not every such curve was filed as active; the % refers to the signal ratio;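 on max response: cells co-treated with a PPAR-delta agonist as stimulator during compound exposure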). The following applies: HEK293T PPARd-UAS-bla, beta-lactamase FRET ratio, 18 h; 460 nm channel. An outline of the steps: (§1)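 Titrations were run on PPAR-delta-UAS-bla HEK293T cells in charcoal/dextran-stripped serum, incubated 18 h at 37 C. CCF4 fluorescence (460/530 nm) after 2 h RT; Hill equation yields IC50 and maximal response.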

Test [4] addresses Peroxisome proliferator-activated receptor delta (Homo sapiens) (UniProt Q03181). The test is described as above. In short, it runs like this: as §1
The target in test [5] is Vitamin D3 receptor (Homo sapiens) (UniProt P11473). The experiment in a line: qHTS assay for small molecule agonists of vitamin D receptor signaling (AID 588543).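 Further: 0% = DMSO basal and 100% = reference agonist control.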 An outline of the steps:
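Measured: β-lactamase reporter activity (CCF4, 405 nm excitation, 460/530 nm emission) in HEK293T VDR-UAS-bla cells after 16 h compound exposure at 37 °C. Normalization against 50 nM 1α,25-dihydroxyvitamin D3 and DMSO; Hill-fit EC50.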

Test [6] addresses Thyroid hormone receptor beta (Homo sapiens) (UniProt P10828). Briefly: qHTS assay for small molecule agonists of thyroid hormone receptor beta signaling (AID 588545).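 Further: 0% = DMSO only and 100% = 10 nM T3.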 An outline of the steps:
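Stimulation of a TR-driven beta-lactamase reporter was quantified in GripTite HEK 293 cells. Compound series ran for 18 hrs; curves were normalized to T3 and DMSO controls and fitted to yield EC50.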

Test [7] in a line: qHTS assay for small molecule antagonists of retinoid X receptor alpha signaling (AID 588546; active means well fitted inhibition curve with a large enough effect in the signal ratio, with a control signal flat, not every such curve was filed as active; the % refers to the signal ratio;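 further: cells stimulated with 9-cis-retinoic acid as agonist; on the % scale 0 is the no-effect control and ±100 the full control effect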). The following applies: HEK293T RXRa-UAS-bla, beta-lactamase ratio, antagonist mode; measured here: W530 green channel, cytotoxicity proxy. In short, it runs like this: (§2)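 Beta-lactamase reporter inhibition, read as CCF4 fluorescence ratio (ex 405, em 460/530 nm) after 2 h at RT. HEK293T UAS-bla cells, 2500/well, were stimulated with 9-cis-RA at 500 or 100 nM final alongside test compound for 18 h at 37 C.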

Test [8] deals with Retinoic acid receptor RXR-alpha (Homo sapiens) (UniProt P19793). Described as above. The following applies: HEK293T RXRa-UAS-bla, beta-lactamase ratio, antagonist mode. In short, it runs like this:
as §2

Test [9] addresses Thyroid hormone receptor beta (Homo sapiens) (UniProt P10828). Briefly: qHTS assay for small molecule antagonists of thyroid hormone receptor beta signaling (AID 588547; active means well fitted inhibition curve with a large enough effect in the signal ratio, with a control signal flat, not every such curve was filed as active; the % refers to the signal ratio;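 further: cells stimulated with 0.4 nM T3 agonist during compound exposure; series mostly up to about 77 µM; on the % scale 0 is the no-effect control and ±100 the full control effect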). The note with it: TR-UAS-bla HEK293, beta-lactamase ratio, antagonist mode, 18 h. An outline of the steps: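 Inhibition of T3-driven (0.4nM final) beta-lactamase reporter activity was measured over 0.59 nM to 92 uM compound after 18 h at 37 C. The cells were GripTite HEK293 TR-UAS-bla in charcoal/dextran-stripped serum, with CCF4 ratio read-out and IC50 from Hill fits.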

Test [10] can be described thus: qHTS assay for small molecule activators of the p53 signaling pathway (AID 651743; active means well fitted activation curve with a large enough effect in the signal ratio, not every such curve was filed as active; the % refers to the signal ratio; further: series mostly up to about 92 µM; % of control where 0% means no effect). The note with it: HCT-116 p53RE-bla, beta-lactamase FRET ratio, 16 h; activation: stronger effect = higher value. An outline of the steps:
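After 16 hours compound treatment at 37 C, HCT-116 cells stably expressing p53RE-driven beta-lactamase were loaded with LiveBLAzer B/G FRET substrate for 2 hours at room temperature. Fluorescence intensity served as the p53 activation read-out.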

The nature of test [11]: qHTS assay for environmental chemicals that activate the Aryl hydrocarbon Receptor (AhR) signaling pathway (AID 651777; active means well fitted curve in the direction sought with a large enough effect; an effect the other way counts as inactive or inconclusive; further: nearly all actives have a fitted effect of over 15% in size; further: potency means the concentration at half of the fitted maximal effect; on activation: % of control where 0% means no effect). The note with it: 1A2-DRE human hepatoma cells, luciferase, 24 h; activation: stronger effect = higher value. In short, it runs like this:
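Quantitative HTS in stably transfected human liver-derived cells whose luciferase gene sits downstream of the CYP1A2 promoter and dioxin response element. After 24 hr exposure at 37 C, One-Glo luminescence was measured.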

In test [12] the target is Peroxisome proliferator-activated receptor alpha (Homo sapiens) (UniProt Q07869). Briefly: qHTS assay for small molecule agonists of the peroxisome proliferator-activated receptor alpha (PPARalpha) signaling pathway (AID 651778; active means well fitted curve in the direction sought with a large enough effect; an effect the other way counts as inactive or inconclusive; further: % of control where 0% means no effect). The following applies: PathHunter PPARalpha complementation, chemiluminescence, 6 h; max response: stronger effect = higher value. An outline of the steps:
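Chemiluminescence from complemented enzyme reported PPARalpha activation in cells after 6 hr of compound treatment at 37 C. The detection reagent was incubated for 60 min at room temperature, and compounds were scored as agonists.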

Test [13] in a line: qHTS assay for small molecule agonists of the antioxidant response element (ARE) signaling pathway measured by Nrf2-dependant transcriptional activity (AID 720636; active means well fitted curve in the direction sought with a large enough effect in the repeat runs; an effect the other way counts as inactive or inconclusive; further: % of control where 0% means no effect). An outline of the steps: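 Quantitative HTS format in HepG2 cells stably expressing an ARE-luciferase reporter; 16 hr compound treatment at 37 C, luciferase signal detected with ONE-Glo.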
Test [14] is described as follows: qHTS assay for small molecule agonists of the antioxidant response element (ARE) signaling pathway measured by Nrf2-dependant transcriptional activity - cell viability counter screen (AID 720653; active means well fitted curve in the direction sought with a large enough effect in the repeat runs; an effect the other way counts as inactive or inconclusive; further: on the % scale 0 is the no-effect control and ±100 the full control effect). The following applies: ARE-bla HepG2 viability, CellTiter-Glo ATP luminescence, 16 h; max response: stronger effect = lower value. An outline of the steps: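 Cytotoxicity counter screen: intracellular ATP quantified by CellTiter-Glo luminescence in the same ARE-bla HepG2 plates, after 16 h compound exposure and a 2 h beta-lactamase substrate step.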

The nature of test [15]: qHTS assay for cell viability of HEK293 cells (AID 743288; active means well fitted curve in the direction sought with a large enough effect; an effect the other way counts as inactive or inconclusive; further: on the % scale 0 is the no-effect control and ±100 the full control effect; nearly all actives have a fitted effect of over 50% in size). The note with it: ATP luminescence (CellTiter-Glo), 18 h; max response: stronger effect = lower value. In short, it runs like this: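 HEK293, 18 h, 37 C, ATP luminescence. Cells at 2,000/well were allowed at least 5 h to settle before dosing; CellTiter-Glo developed 30 min at RT.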
Test [16] is described as follows: qHTS assay for small molecule agonists of the antioxidant response element (ARE) signaling pathway (AID 651741; active means well fitted activation curve with a large enough effect in the signal ratio; the % refers to the signal ratio; further: potency means the concentration at half of the fitted maximal effect; on activation: % of control where 0% means no effect). In short, it runs like this:
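Beta-lactamase reporter under ARE control in HepG2 cells, 2,000 per well, was induced by 16 h compound treatment at 37 C. Read-out was fluorescence from LiveBLAzer B/G FRET substrate after 2 h at room temperature.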

The nature of test [17]: qHTS assay for cell viability of the p53RE-bla HCT-116 cell line (AID 743292; active means well fitted curve in the direction sought with a large enough effect; an effect the other way counts as inactive or inconclusive; further: nearly all actives have a fitted effect of over 55% in size; further: potency means the concentration at half of the fitted maximal effect). An outline of the steps: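 Viability of compound-treated p53RE-bla HCT-116 cells is taken from ATP-dependent luciferase luminescence. Treatment lasts 16 h at 37 C after a 5 h settling period; detection follows 30 min at room temperature.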
Test [18] in a line: qHTS assay for small molecule activators of the human pregnane X receptor (PXR) signaling pathway (AID 720659; call rule not given here; further: 0% is about no effect).
For test [19], the target named is Peroxisome proliferator-activated receptor gamma (Homo sapiens) (UniProt P37231). The experiment in a line: qHTS assay for small molecule agonists of peroxisome proliferator-activated receptor gamma signaling (AID 588536; active means well fitted curve in the direction sought with a large enough effect in the signal ratio, with a control signal flat, not every such curve was filed as active; the % refers to the signal ratio;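 further: 0% = DMSO basal wells and 100% = rosiglitazone at 2 µM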). An outline of the steps: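 This is an agonist-mode beta-lactamase reporter assay in HEK293 PPAR-gamma-UAS-bla cells with 1% charcoal/dextran FBS. Compound titrations ran 16 h at 37 C before CCF4 detection. EC50 and efficacy are Hill fits scaled to 2 uM rosiglitazone (100%) and DMSO basal.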
Chain of Peroxisome proliferator-activated receptor gamma (Homo sapiens) (P37231 whole entry, looked up): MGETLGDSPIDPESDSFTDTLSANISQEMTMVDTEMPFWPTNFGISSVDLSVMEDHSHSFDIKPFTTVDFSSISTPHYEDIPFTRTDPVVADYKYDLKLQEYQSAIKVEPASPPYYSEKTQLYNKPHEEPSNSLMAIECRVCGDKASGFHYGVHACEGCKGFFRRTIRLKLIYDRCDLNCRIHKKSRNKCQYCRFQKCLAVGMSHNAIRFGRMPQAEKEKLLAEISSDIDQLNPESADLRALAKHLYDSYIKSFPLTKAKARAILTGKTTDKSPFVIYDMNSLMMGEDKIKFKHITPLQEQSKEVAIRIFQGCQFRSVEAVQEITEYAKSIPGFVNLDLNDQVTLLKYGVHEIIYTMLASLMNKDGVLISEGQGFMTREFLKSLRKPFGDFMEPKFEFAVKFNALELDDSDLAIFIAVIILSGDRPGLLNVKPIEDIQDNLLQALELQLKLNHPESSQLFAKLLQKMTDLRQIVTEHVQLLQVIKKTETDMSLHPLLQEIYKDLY

Test [20] shares this target. Briefly: qHTS assay for small molecule antagonists of peroxisome proliferator-activated receptor gamma signaling (AID 588537; active means well fitted inhibition curve with a large enough effect in the signal ratio, with a control signal flat, not every such curve was filed as active; the % refers to the signal ratio;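 further: reporter cells co-stimulated with 50 nM rosiglitazone agonist during compound treatment; % of control where 0% means no effect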). In short, it runs like this: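 Antagonist-mode β-lactamase reporter screen run as a titration series. HEK293 PPARγ-UAS-bla cells are stimulated with rosiglitazone (50 nM final) for 16 h, then CCF4 is read at 460/530 nm. Data are scaled between DMSO and rosiglitazone and fitted to the Hill equation.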

In test [21] the target is Vitamin D3 receptor (Homo sapiens) (UniProt P11473). Briefly: qHTS assay for small molecule antagonists of vitamin D receptor signaling (AID 588541).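 Further: receptor activated by calcitriol during compound treatment; series mostly up to about 77 µM; on the % scale 0 is the no-effect control and ±100 the full control effect.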 In short, it runs like this: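 Antagonist-mode beta-lactamase reporter assay: HEK293T VDR-UAS-bla cells were exposed to titrated compound alongside 1-alpha,25-dihydroxyvitamin D3 at 3 nM final for 16 h. Values were normalized to the 50 nM agonist control and DMSO basal, with IC50 and efficacy from Hill equation fits.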
Chain of Vitamin D3 receptor (Homo sapiens) (P11473 whole entry, looked up): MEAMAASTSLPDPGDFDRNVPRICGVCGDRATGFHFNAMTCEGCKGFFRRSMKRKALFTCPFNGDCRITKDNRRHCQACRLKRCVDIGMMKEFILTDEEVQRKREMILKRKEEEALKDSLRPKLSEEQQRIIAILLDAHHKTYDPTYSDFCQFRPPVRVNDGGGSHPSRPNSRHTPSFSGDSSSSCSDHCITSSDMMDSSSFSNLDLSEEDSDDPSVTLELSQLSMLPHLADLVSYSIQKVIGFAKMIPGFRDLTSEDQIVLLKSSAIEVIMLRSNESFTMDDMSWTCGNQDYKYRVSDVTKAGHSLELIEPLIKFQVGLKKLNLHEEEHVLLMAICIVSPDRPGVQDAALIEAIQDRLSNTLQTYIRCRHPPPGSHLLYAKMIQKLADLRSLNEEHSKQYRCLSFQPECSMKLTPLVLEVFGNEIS

Test [22] is described as follows: qHTS assay for small molecule agonists of retinoid X receptor alpha signaling (AID 588544).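 On activation: 0% = DMSO basal wells and 100% = reference agonist.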 The following applies: HEK293T RXRa-UAS-bla, beta-lactamase reporter, 18 h; 530 nm emission.
In test [23] the target is Retinoic acid receptor RXR-alpha (Homo sapiens) (UniProt P19793). The description is as above.
Chain of Retinoic acid receptor RXR-alpha (Homo sapiens) (P19793 whole entry, looked up): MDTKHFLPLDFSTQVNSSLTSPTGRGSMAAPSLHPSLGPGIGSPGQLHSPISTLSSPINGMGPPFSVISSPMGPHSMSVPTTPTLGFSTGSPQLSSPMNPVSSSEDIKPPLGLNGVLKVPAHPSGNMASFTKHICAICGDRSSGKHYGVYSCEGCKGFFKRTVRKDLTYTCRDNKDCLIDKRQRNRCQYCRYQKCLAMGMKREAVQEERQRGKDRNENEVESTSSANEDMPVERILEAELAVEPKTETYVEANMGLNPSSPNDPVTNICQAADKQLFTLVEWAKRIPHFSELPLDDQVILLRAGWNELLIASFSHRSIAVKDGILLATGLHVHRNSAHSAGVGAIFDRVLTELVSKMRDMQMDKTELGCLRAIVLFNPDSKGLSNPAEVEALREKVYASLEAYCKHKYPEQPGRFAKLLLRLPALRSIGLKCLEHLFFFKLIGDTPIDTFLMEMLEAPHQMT
For test [24], the target named is Nuclear receptor subfamily 1 group I member 2 (Rattus norvegicus) (UniProt Q9R1A7). The experiment in a line: qHTS assay for small molecule activators of the rat pregnane X receptor (rPXR) signaling pathway (AID 651751; call rule not given here; further: 0% is about no effect). The note with it: rPXR reporter cells, luciferase (One-Glo), 24 h.
Chain of Nuclear receptor subfamily 1 group I member 2 (Rattus norvegicus) (Q9R1A7 whole entry, looked up): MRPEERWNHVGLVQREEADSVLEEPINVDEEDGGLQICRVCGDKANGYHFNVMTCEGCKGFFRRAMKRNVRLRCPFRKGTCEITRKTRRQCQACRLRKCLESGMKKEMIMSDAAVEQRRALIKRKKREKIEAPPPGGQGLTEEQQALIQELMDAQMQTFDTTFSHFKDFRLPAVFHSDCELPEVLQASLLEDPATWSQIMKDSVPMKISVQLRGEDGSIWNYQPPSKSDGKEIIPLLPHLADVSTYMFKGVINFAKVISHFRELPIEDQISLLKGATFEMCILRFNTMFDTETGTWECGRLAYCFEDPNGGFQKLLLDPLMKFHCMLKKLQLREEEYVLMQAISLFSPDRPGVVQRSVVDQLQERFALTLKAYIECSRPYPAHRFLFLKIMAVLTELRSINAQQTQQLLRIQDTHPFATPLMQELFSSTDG

Structures are written as SMILES. Inconclusive results are not listed. Active and inactive are the calls of the source. Unless noted, the call rests on the fitted dose curve.

Chain of Glucocorticoid receptor (Homo sapiens) (P04150 whole entry, looked up): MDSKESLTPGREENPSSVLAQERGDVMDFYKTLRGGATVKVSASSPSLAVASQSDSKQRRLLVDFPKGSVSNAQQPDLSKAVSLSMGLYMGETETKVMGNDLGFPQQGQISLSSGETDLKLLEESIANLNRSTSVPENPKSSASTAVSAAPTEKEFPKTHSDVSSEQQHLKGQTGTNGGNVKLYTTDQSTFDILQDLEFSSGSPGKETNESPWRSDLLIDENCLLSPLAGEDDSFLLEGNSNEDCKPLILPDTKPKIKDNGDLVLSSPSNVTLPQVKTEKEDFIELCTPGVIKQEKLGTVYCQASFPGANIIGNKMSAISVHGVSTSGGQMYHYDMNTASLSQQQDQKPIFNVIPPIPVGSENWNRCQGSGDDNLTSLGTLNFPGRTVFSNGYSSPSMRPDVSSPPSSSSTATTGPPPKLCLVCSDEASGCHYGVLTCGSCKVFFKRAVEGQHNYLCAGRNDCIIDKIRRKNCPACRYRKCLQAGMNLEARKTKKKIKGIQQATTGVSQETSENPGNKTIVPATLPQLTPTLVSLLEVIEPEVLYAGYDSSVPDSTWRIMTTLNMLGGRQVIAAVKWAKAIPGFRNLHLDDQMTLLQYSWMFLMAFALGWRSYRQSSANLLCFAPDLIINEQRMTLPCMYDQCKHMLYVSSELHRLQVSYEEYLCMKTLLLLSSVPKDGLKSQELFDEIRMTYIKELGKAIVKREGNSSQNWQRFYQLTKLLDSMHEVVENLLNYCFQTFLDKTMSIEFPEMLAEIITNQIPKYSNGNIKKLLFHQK
Chain of Peroxisome proliferator-activated receptor delta (Homo sapiens) (Q03181 whole entry, looked up): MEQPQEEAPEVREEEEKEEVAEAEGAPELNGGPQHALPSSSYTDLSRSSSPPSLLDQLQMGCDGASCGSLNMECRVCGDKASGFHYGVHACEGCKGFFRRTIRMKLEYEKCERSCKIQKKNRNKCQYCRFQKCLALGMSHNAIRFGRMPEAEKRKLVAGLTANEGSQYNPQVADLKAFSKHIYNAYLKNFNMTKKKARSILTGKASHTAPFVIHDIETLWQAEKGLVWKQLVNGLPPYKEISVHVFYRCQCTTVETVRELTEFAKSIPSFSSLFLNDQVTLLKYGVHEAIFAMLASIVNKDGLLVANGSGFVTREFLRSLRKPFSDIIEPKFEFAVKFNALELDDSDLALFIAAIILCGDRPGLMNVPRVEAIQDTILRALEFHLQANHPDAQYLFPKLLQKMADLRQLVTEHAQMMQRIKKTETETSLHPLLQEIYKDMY
Chain of Peroxisome proliferator-activated receptor alpha (Homo sapiens) (Q07869 whole entry, looked up): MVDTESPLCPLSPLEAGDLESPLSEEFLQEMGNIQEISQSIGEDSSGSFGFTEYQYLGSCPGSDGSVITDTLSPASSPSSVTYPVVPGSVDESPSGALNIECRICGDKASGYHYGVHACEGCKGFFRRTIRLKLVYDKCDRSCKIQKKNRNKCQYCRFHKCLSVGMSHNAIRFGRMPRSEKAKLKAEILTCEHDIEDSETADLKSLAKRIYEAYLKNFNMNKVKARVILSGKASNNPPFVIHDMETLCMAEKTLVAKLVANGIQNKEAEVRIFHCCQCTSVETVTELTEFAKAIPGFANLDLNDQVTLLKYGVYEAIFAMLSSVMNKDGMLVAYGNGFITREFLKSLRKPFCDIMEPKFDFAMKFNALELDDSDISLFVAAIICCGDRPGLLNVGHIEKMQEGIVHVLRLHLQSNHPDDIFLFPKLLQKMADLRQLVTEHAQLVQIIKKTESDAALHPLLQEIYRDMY
Chain of Thyroid hormone receptor beta (Homo sapiens) (P10828 whole entry, looked up): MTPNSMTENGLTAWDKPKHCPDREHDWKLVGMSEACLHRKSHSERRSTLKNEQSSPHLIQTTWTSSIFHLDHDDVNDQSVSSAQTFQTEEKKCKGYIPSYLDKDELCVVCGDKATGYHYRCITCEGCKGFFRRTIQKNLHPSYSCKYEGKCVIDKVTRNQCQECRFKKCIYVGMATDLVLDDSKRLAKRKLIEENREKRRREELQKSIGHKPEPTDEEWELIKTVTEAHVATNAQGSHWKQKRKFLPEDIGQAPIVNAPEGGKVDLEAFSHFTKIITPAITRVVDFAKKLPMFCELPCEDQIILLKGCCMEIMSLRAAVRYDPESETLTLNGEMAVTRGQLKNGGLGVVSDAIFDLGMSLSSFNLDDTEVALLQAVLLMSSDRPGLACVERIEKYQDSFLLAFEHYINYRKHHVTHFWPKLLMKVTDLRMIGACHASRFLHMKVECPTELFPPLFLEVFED

With `OC(c1ccc(Cl)cc1)(c1cncnc1)c1ccccc1Cl` (stereo not drawn), the activation was -10.1% (inactive) in test [1], -2.63% (inactive) in test [10] and 2.31% (inactive) in test [11]. The result in test [2] and in [5] was inactive. Further, the max response in test [3] was 31.8%; in [7] it was 8.06%; in [8], -39.6% (inactive); in [12], -4.62% (inactive); in [14], -4.24% (inactive); in test [15] it was -17.1% (inactive). Further, the Potency entry in test [4], in test [6] and in test [13] was “inactive” each time. In addition, the activity change % (negative = inhibition) in test [9] was 5.6% (inactive).
For `O=C1C(Cl)=C(Cl)C(=O)c2ccccc21`, the activation in [1] is -5.64% (inactive). Also, the Potency was 2.73 µM (active) in test [16], 50.1 µM (active) in [11] and 50.1 µM (active) in test [17]. Moreover, in test [12], the max response is -10.7% (inactive). Besides, in [18], the compound was classed as inactive.
For the compound `CCCCNCC`, the call in [2] was inactive.
As to `COP(=O)(NC(C)=O)SC` (stereo not drawn), the activation was -2.58% (inactive) in test [1], -0.529% (inactive) in test [10] and -1.62% (inactive) in test [11]. Also, the compound was called inactive in test [2], in test [5] and in test [18]. Further, the max response in test [3] was -7.01%; in [22] it was 4.58%; in test [7] it was 3.46%; in test [8] it was -12.8% (inactive); in test [12], -0.657% (inactive); in test [14], -8.51% (inactive). Further, the results for the max response in [15] and in test [24] were -8.22% (inactive) and -1.19% (inactive), respectively. The Potency entry in test [4], in test [19], in [20], in test [21], in test [23] and in [6] was “inactive” in each case. Moreover, the Potency result in [16], in test [13] and in test [17] was “inactive” in each case. Also, the activity change % (negative = inhibition) in test [9] is -13.5% (inactive).
In the case of `CCCCCCCC/C=C\CCCCCCCCCCCCC`, the outcome in [2] was inactive.
On the same count and under the same terms, in the case of `NS(=O)(=O)O` it was “inactive”.
